According to PubChem BioAssay (NCI):
Compounds without any hit were thinned out: in the full panel of roughly 83,000, 20% have a hit.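 Interpretation: 100, growth as untreated; towards 0, rising growth inhibition; 0, no net growth; 0 to -100, cell death. Compounds scoring below 10 were considered active.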 The source made the active and inactive calls.

test system: MDA-MB-468 breast; assay: NCI-60 one-dose screen, 48 h (100 = growth as untreated, 0 = no growth, -100 = all killed); conditions: 10 µM unless noted

| Structure (SMILES) | growth |
| --- | --- |
| CCOC(=O)c1c2c(n3ccc(C)cc13)C(=O)c1ccccc1C2=O | 102% (inactive) |
| COc1ccc2c(c1)NC(=O)CN2c1nc(C)nc2ccccc12 | 9.26% (active) |
| Cc1c2ccncc2c(C)c2c1c1cc(CO)ccc1n2C | -46.1% (active) |
| CCCCCCCCCC(=O)Oc1ccc(/C(=C(/C)c2ccccc2)c2ccc(OCCN3CCCC3)cc2)cc1 | -29.4% (active) |
| Cc1ccc(C)c2c1sc1nc3n[nH]c(N)c3c(=N)n12 | 97.1% (inactive) |
| Cc1cccc(N=Cc2ccccc2O)c1C | 103% (inactive) |
| O=c1oc2ccc(Cl)cc2c(=O)n1-c1ccc(F)cc1F | -4.5% (active) |
| COc1ccc(-c2cnc(-c3ccc(F)cc3)[nH]2)cc1 | 90.3% (inactive) |
| O=C=NC(c1ccccc1)(c1ccccc1)c1ccccc1 | 118% (inactive) |
| CCC(=O)Oc1ccc(/C(=C(/C)Cc2cccc(OC)c2)c2ccc(OCCN(C)C)cc2)cc1 | 76.1% (inactive) |
| COc1cc2c(cc1-c1c(C)noc1C)ncc1nc(-c3ccccn3)n([C@H](C)COC(F)F)c12 | 46.5% (inactive) |
| O=C(CN1C(=O)S/C(=C\C(Cl)=C\c2ccccc2)C1=O)NC1C=CS(=O)(=O)C1 (stereo not given) | -54.5% (active) |
| CC1=NC2=NN3C(=NN2C(c2ccccc2)=C1)N=NC(c1ccc(Br)cc1)=C3c1ccc(Br)cc1 | 105% (inactive) |
| O=C(Nc1nc2ccc(F)cc2s1)c1cc(-c2ccc(F)cc2)n2nc(-c3ccccc3)cc2n1 | 92% (inactive) |
| COc1ccc(-c2nc3ccc(-c4nc5ccc(N6CCN(c7ccccc7)CC6)cc5[nH]4)cc3[nH]2)cc1OC | -46.1% (active) |
